Assay results reported in the supplement of paper PMC3334620.
In all, about 33,000 sequences were measured (“E-score (-0.5 to 0.5)”: median about -0.04, highest 2% from about 0.36 on). What follows is part of a selection rich in the highest values, with near analogues and random picks from the rest.

biological target: T1, Hmlalpha2 (UniProt P0CY09); test: PBM E-score (8-mer binding enrichment) (E-score (-0.5 to 0.5)); higher = stronger / more preferred TF binding; conditions: protein concentration: 200 nM; construct: GST-full length
T1 sequence: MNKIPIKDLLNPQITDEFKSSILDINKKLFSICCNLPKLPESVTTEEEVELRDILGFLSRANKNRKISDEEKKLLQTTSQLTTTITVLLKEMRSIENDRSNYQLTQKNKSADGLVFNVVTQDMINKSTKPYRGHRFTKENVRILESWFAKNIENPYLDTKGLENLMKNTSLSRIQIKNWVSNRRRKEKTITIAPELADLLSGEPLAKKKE
Description: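 Universal 'all 10-mer' protein binding microarrays (Agilent AMADID 015681) probed with GST-tagged S. cerevisiae TFs (full-length or DBD) made by in vitro transcription/translation (PURExpress), about 100-200 nM. Bound TF was detected with fluorescent anti-GST. Each ungapped 8-mer (which stands for itself and its reverse complement) is scored by the PBM enrichment score (E-score), a modified Wilcoxon-Mann-Whitney statistic from -0.5 to +0.5, computed with the Universal PBM Analysis Suite. Scale: above 0.35 generally sequence-specific binding.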

Sequence | PBM E-score
ACAACTCA | 0.194
CCGGCGGA | -0.234
AGGTAAGC | -0.198
CACTACAC | 0.394
TAACGGCA | -0.0141
CTGTAAGA | 0.0715
ACTCTGTA | 0.204
CACCGGCG | -0.12
ACGTAAGT | 0.216
GCTATCAA | -0.0322
AAGTAAAC | 0.283
AGTCGGGA | -0.192
CGGACGGA | -0.198
ATCTACAC | 0.45
GAAGCTAA | -0.0677
CAGTGTAG | 0.243
TAGGCGGA | 0.0174
AACACGAA | 0.386
ATAACATA | 0.437
CGAATTCA | -0.0293
ACAAGTAC | 0.165
GCAATCTA | 0.119
ACACGCGA | 0.378
ATCATAAG | -0.00054
GGCCACCC | -0.351

Sequence | PBM E-score
CGTTTAAC | 0.365
AATCGGGG | -0.203
AGTAGTCA | -0.00856
TCATTAGA | 0.0985
AATTCTGC | -0.061
CATACATG | 0.382
ACACTACT | 0.105
AGACATGA | 0.275
TAATTACA | 0.462
CCGTGTTA | 0.44
CGCATGTA | 0.422
GTGTTGGA | 0.224
AAACACCG | 0.196
AAACGGTG | 0.0442
AACACACG | 0.319
ACACGCCG | 0.274
CGAATGCA | 0.145
CCGTGTAC | 0.422
CGTAATAC | 0.378
CGCTATAA | -0.00727
CTGTTTAC | 0.371
ACTTTACC | 0.151
TACGCGTA | 0.409
TCAAGCCA | -0.0161
CCCCCTAC | -0.279

Sequence | PBM E-score
CCACGTAA | 0.33
GTGTATGA | 0.262
ATATTACC | 0.187
AATGTACC | 0.166
ATACCTCA | -0.072
ACCTAAAC | 0.098
ATGAGGCG | -0.102
AATACAAT | 0.249
CTGTGTGA | 0.247
CCGTTGTC | 0.0589
CATGTACG | 0.372
ACGTCCTC | -0.162
TTCTTCAA | 0.0864
ACTGCTCA | 0.0532
AAAACATA | 0.39
CGTATGTA | 0.356
TAATGTAA | 0.431
AGTCTGCG | -0.0616
CCACACAA | -0.0216
ACTACTTG | 0.154
AGTTGTAA | 0.248
CCATAGCA | -0.145
GTTGCACA | 0.0871
CTAAACAA | 0.0668
CTACACAA | 0.369

Sequence | PBM E-score
ATGTTACC | 0.317
AGATAGAA | -0.166
AATTGCGT | 0.201
AATGTAAA | 0.434
GAAAGTTC | -0.218
GACGGTGA | -0.192
AAGTTAAC | 0.303
CCACACCA | 0.0331
CGTGTTGC | 0.301
GTTGCGTA | 0.378
ATCTTTCA | 0.0227
CATTACGA | 0.214
CAACGGAG | -0.12
AACACAAT | 0.373
ACTTCTTC | 0.0141
ACATGGCC | 0.417
CGATGTAC | 0.221
CCCGCCAC | -0.152
CAACATGC | 0.398
GGATGTAC | 0.225
GTCATGTA | 0.442
TTTCAAAA | 0.17
GAGACGAC | -0.19
GATGCATC | 0.0847
GGGTTACA | 0.218

Sequence | PBM E-score
CGGGTCCA | -0.262
CGTGTACA | 0.467
CGCATGGA | -0.0665
CAAGATAG | -0.0379
CGACATGC | 0.311
GATGTCGA | 0.126
GTTAAAAC | 0.343
AACATAAC | 0.403
ACATGAAT | 0.371
GCATGACA | 0.188
CGTCCTAA | -0.108
GATGGTCC | -0.0351
AATCAACA | 0.37
ACGGTGTA | 0.205
TACGCTGA | 0.122
CACGTTAA | 0.376
GGTAATAA | 0.178
CCCTTGGC | -0.35
AGCGAGTC | -0.136
ATGTTGAA | 0.395
CGAAGCGA | -0.131
TACATGGA | 0.429
AGCTGCAG | -0.168
GCTGTACA | 0.154
CCAAAGAA | -0.0602

Sequence | PBM E-score
TACATGAA | 0.45
CTTGACTC | -0.216
CGTGTATC | 0.332
AACACACT | 0.313
AAGGGATC | -0.156
CTTGCCTA | -0.112
GCGTGTGA | 0.284
GTTATGCA | 0.00491
AGGTATGG | -0.317
AATAACCT | 0.104
ACGTTATC | 0.145
CTCTGCAA | -0.0611
AAACCTTT | -0.111
CGTTTGAC | 0.0383
AAGTTTCC | 0.0351
ATTTACAG | 0.269
GAAACCAA | 0.00698
GTTGAGCA | 0.111
ATGTCAAC | 0.374
CTGATTAA | 0.141
ATATGTAG | 0.3
AACACTTC | 0.138
ATCAAGTA | 0.217
TCTTTGCA | 0.0746
AACACGGT | 0.402

Sequence | PBM E-score
ATGACACG | 0.404
GATGTAAA | 0.433
GTTCAACA | 0.367
CATGTATA | 0.466
ACGTTAGA | 0.146
CCGCGGCC | -0.192
CTCATGTA | 0.454
GGTAATTA | 0.25
CGGAGAAG | -0.358
ATCACACA | 0.228
CGTGTGTC | 0.2
CGACTGAC | -0.137
ACTCTATC | -0.0301
CTATTCCC | -0.203
ACATGGCG | 0.324
ACTAAGTC | -0.157
CTGCACAC | 0.0406
TAGGAGAA | 0.122
GGACATAA | 0.05
GTACATAC | 0.362
CACACGAG | 0.152
ATACTGAT | 0.126
GGTGTATA | 0.0823
CCCAAGCG | -0.19
GAAATAGC | -0.0263

Sequence | PBM E-score
GGTGGGGA | -0.0925
ATCTCGTA | 0.191
ACATTTAC | 0.348
AAGCCAAC | 0.00741
CTTGTAGA | 0.253
AATACATG | 0.482
ATCATGTG | 0.209
CCAAAAGG | -0.136
GCGTGTAA | 0.486
CGTCCCCA | -0.224
CACATATA | 0.311
CCATGATA | -0.142
ATGTTGTC | 0.364
ACGTTATA | 0.275
ACGCCGAG | -0.0454
GCGTAAGC | 0.183
TAAGGCCA | 0.0046
ATACGCCA | -0.109
ATAGCGAC | 0.106
ATAACCAC | -0.0123
AACTACAG | 0.0948
GGACCTTA | -0.238
CCTGTGAA | 0.0484
TAGCAGCA | -0.0647
TGCACGAA | 0.122

Sequence | PBM E-score
AACACAGC | 0.379
AATACACT | 0.326
CCCTCGCG | -0.199
CACATTAC | 0.375
GGCGTAAA | 0.217
CATGTATC | 0.405
CATGTAAG | 0.47
GTGTTGTA | 0.382
TACGTTAA | 0.325
CCATACAC | 0.145
CCCACGAA | -0.102
TACACGAA | 0.456
GATGTAGC | -0.0783
CATGTCAC | 0.245
CTTGAAAC | -0.111
CTTGTTAA | 0.414
CCTGAATC | -0.0621
GAATGTAC | 0.16
CTTTACGA | 0.185
ACACGTTC | 0.303
GCTGAAGC | -0.14
GTGCGTGA | 0.192
GTCGCGGA | -0.252
